# Assay outcomes: PubChem, National Center for Advancing Translational Sciences (NCATS)
# Rows were chosen to be rich in hits. Some 3.7% of all compounds tested hit in one or more screens of this group.
# PI5P4K alpha inh: qHTS for Inhibitors of phosphatidylinositol 5-phosphate 4-kinase (PI5P4K) | PI5P4Kalpha enzyme, ADP-Glo luminescence, 60 min; stronger effect = lower value | max response, % | actives 1.2% (n = 330,000); active means max response of -50% or lower; inconclusive means between -30% and -50%; inactive means -30% or higher; further: value at the top dose of about 77 µM; on the % scale 0 is the no-effect control and ±100 the full control effect
# Target sequence (P48426 whole entry, looked up): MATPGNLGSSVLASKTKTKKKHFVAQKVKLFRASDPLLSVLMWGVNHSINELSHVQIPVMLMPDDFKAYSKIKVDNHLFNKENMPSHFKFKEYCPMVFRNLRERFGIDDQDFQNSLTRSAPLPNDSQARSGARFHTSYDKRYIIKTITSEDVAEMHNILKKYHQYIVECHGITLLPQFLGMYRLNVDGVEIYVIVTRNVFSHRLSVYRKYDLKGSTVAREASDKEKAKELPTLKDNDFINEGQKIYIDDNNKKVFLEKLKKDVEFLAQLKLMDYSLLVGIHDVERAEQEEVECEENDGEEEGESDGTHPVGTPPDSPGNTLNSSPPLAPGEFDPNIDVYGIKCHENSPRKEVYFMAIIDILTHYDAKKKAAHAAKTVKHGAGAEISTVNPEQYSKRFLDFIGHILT
#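 PI5P4Kalpha ADP-Glo assay; 5 microM ATP final; 60 min RT reaction; HEPES pH 7.4/EGTA/CHAPS, 5% DMSO; controls lacking substrate or enzyme; luminescent end-point.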
# TCR activator: Activators of T cell receptors: qHTS campaign; primary human leukocytes, anti-CD3, IL-2 HTRF, 48 h; Potency, µM (doses to about 9.22 µM), inactives show top-dose activation of IL-2 secretion, hits mostly activators; 330,000 tested, under 10 active; further: % of control where 0% means no effect
#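 Compounds are tested in HTS on primary human leukocytes co-incubated with a-CD3 beads for 48 hr. IL-2 output is measured by time-resolved FRET.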
# PLK1 PBD inh: qHTS for Inhibitors of PLK1-PDB (polo-like kinase 1 - polo-box domain): Primary Screen; AID 720504, 2013; Potency, µM, inactives show max response, negative = inhibition, actives largely listed as inhibitors; actives 2.8% (n = 360,000); Serine/threonine-protein kinase PLK1 (Homo sapiens), P53350; Plk1 PBD binding of FITC phosphopeptide, fluorescence polarization; further: potency means the concentration at half of the fitted maximal effect; series mostly up to about 57 µM; on the % scale 0 is the no-effect control and ±100 the full control effect; nearly all actives have a fitted effect of over 65% in size
# VDR inhibitor: Inhibitors of the vitamin D receptor (VDR): qHTS. AID 504847, 2011. Vitamin D3 receptor (Homo sapiens), P11473. Potency, µM, without a hit: max response, negative = inhibition, hits mostly inhibitors. actives 0.93% (n = 400,000). VDR-SRC2-3 peptide fluorescence polarization, 2 h; further: potency means the concentration at half of the fitted maximal effect; on the % scale 0 is the no-effect control and ±100 the full control effect
#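 Inhibition of the VDR/SRC2-3 peptide interaction is quantified by fluorescence polarization. Compounds (23 nl, pintool) incubate with the reagents for 2 hours at ambient room temperature.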
# FEN1 inhibitor: qHTS Assay for the Inhibitors of Human Flap endonuclease 1 (FEN1); P39748; Recombinant FEN1 flap cleavage, fluorescence, 15 min; Potency, µM (series often up to 114 µM), for the others: at the top dose activity change, negative = inhibition, hits mostly inhibitors; actives 0.35% (n = 390,000); AID 588795, 2011; further: potency means the concentration at half of the fitted maximal effect; on the % scale 0 is the no-effect control and ±100 the full control effect; nearly all actives have a fitted effect of over 65% in size
#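 Nuclease activity of 10 nM FEN1 was measured after 15 min of room-temperature exposure to titrated compounds, by adding 50 nM flap substrate and reading plates at 0 and 15 min.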
# WRN helicase inh: qHTS for Inhibitors of WRN Helicase; actives 0.46% (n = 360,000); WRN helicase unwinding, fluorescent forked duplex, kinetic; AID 651768, 2012; Bifunctional 3'-5' exonuclease/ATP-dependent helicase WRN (Homo sapiens), Q14191; Potency, µM (series often up to 114 µM), for the others: at the top dose activity change, negative = inhibition, actives largely listed as inhibitors; further: potency means the concentration at half of the fitted maximal effect; on the % scale 0 is the no-effect control and ±100 the full control effect; nearly all actives have a fitted effect of over 55% in size
#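 Primary qHTS, 1536-well format. 20 nM WRN + compound, 15 min RT; start with 100 nM forked fluorophore/quencher duplex, 2 mM ATP (final); kinetic read ex 525/em 598 nm.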
# The depositor's hits bear a star; ? = inconclusive; / = no result given; [ ] = another dose, or the depositor's remark. Unless noted, the call rests on the fitted dose curve; in most records, active means well fitted curve in the direction sought with a large enough effect; inconclusive means small, poorly fitted or top-dose-only effect, or another doubt; inactive means no such curve, though single readings can be large; an effect the other way counts as inactive or inconclusive.
SMILES,PI5P4K alpha inh,TCR activator,PLK1 PBD inh,VDR inhibitor,FEN1 inhibitor,WRN helicase inh
COc1cc(/C=C2\NC(=S)N(C)C2=O)ccc1O,-5,-1%,37%,4%,-18%,-8%
Cc1cc(C(=O)N/N=C2\CCCc3ccccc32)c(C)o1,-2,-7%,-13%,1%,-2%,-4%
Nc1ccccc1C#CC(=O)c1ccccc1,4,-19%,8.4µM*,?,-2%,-26%
Cc1ccc(N(CC(=O)N2CCN(c3cc(C)ccc3C)CC2)S(=O)(=O)c2c(C)nn(C)c2C)cc1,/,/,/,-1%,?,/
COc1ccc(NC(=S)NNS(=O)(=O)c2ccc3ccccc3c2)c(OC)c1,?,-10%,30µM*,?,0%,-22%
O=C1NN(c2ccccc2)C(=O)C1=Cc1ccccc1,-8,/,11µM*,/,/,2%
CSc1ccc(-c2sc(Nc3cccc4ccccc34)n[n+]2-c2ccccc2)cc1,-9,1%,?,79µM*,3%,12%
O=C(NCCc1csc(-c2cccnc2)n1)c1ccc(F)c(F)c1,/,/,/,-6%,14%,/
O=C(COC(=O)c1cccc([N+](=O)[O-])c1)NCC1CCCO1 (configuration not stated),-11,-1%,27µM*,-18%,-2%,3%
CSc1ccccc1NC(=O)CN1CCCCC1C (configuration not stated),12,2%,21µM*,-4%,-2%,1%[57.1 µM]
CCCCCC/C=C/c1ccc(C2C3C=CCC(C)C3C(=O)N2Cc2ccccc2)c(F)c1 (configuration not stated),/,/,/,2%,-20%,/
CC1=CC(O)=NS(=O)(=O)O1,/,/,/,/,3%,/
C=CCC(O)c1ccccc1 (configuration not stated),/,/,/,9%,/,/
CCN1/C(=C/c2cccc[n+]2C)Sc2ccc(OC)cc21,3,-1%,-12%,-17%,?,3%[11.6 µM]
COc1ccc(C(C[N+](=O)[O-])C2(c3ccc(OC)c(OC)c3)C(=O)c3ccccc3C2=O)cc1 (configuration not stated),-1,8%[46.1 µM],-10%,32µM*,2%,?
NCc1ccc2[nH]c(=O)[nH]c2c1,-6,/,3%,?,8%,8%
COc1cc(/C=C2/S/C(=N/S(=O)(=O)Cc3ccccc3)NC2=O)c([N+](=O)[O-])cc1OC,?,-1%,24µM*,-13%,0%,?
COc1ccccc1-c1ccc(C(=O)O)o1,-2,1%,-11%,?,-3%,-21%
CCCCOC(=O)c1ccc(NC(=O)c2ccc3c(c2)CCCN3S(C)(=O)=O)cc1,/,/,/,-3%,-2%,/
O=C(O)c1ccc(CSc2nc(-c3ccccc3)cc(C(F)(F)F)n2)cc1,17,6%[46.1 µM],?,?,1%,?
CC1=NN(C(N)=S)C(=O)C1N=Nc1c(Br)cc(Br)cc1Br (configuration not stated),?,14%,24µM*,?,-11%,-18%[57.1 µM]
COc1ccc(C(=O)NCCN(C)C)c2nc3ccccc3cc12,14,-2%,1%,-20%,14µM*,40%
CC1=C(/C=C/C(C)=C\C=C\C(C)=C\C=C\C=C(C)\C=C\C=C(C)\C=C\C2=C(C)C[C@@H](O)CC2(C)C)C(C)(C)C[C@H](O)C1,/,/,/,40µM*,/,/
CCOC(=O)c1ccc(NC(=O)c2cccc(S(=O)(=O)N3CCN(C(C)=O)CC3)c2)cc1,2,-7%,-8%,-6%,2%,10%
CCOc1ccccc1NC(=O)COC(=O)CN(C)S(=O)(=O)c1ccc(C)cc1,3,3%[46.1 µM],27µM*,?,1%,4%
SMILES,PI5P4K alpha inh,TCR activator,PLK1 PBD inh,VDR inhibitor,FEN1 inhibitor,WRN helicase inh
Cc1nc(C(N)=O)c(N)n1CCc1ccccc1,1,2%,-18%,45µM*,2%,0%
COc1ccc(N2CCN(CCCNC(=O)c3ccc4nc(Cc5ccccc5)oc4c3)CC2)cc1,/,/,/,-2%,9%,/
O=C(CSC(=O)c1ccccc1)Nc1ccccc1F,-14,3%,3.4µM*,79µM*,-4%,-23%
COc1ccc(CN(C)C2CCN(C)CC2)cc1OC,8,/,-7%,-3%,-1%,3%
CCN(CC(=O)Nc1c(F)cccc1F)C(=O)/C=C/c1ccc(C)o1,-4,3%,-4%,-15%,-2%,-3%
Cc1ccnc2c(Cl)c(Cl)ccc12,/,/,/,/,-8%,/
CCCCCCCCNCCS(=O)(=O)NN1CCOCC1,-69*,-4%[46.1 µM],7.5µM*,-17%,-13%,-4%
O=c1cc(-c2ccccc2)oc2cc(O)ccc12,-25,5%,6%,-4%,5%,-6%
O=C(COC(=O)CCN1C(=O)/C(=C\C=C\c2ccccc2)SC1=S)Nc1cc(F)ccc1F,-51*,-1%,-23%,11%,-3%,-36%[57.1 µM]
C1=Cc2ccccc2/C1=C\c1cc2c3c(c1)CCCN3CCC2,/,/,/,/,-31%,/
Cc1ccc(NC(=O)CCc2c(C)nn(-c3ccc(N4CCOCC4)nn3)c2C)cc1C,-16,-2%,27µM*,-19%,-3%,1%
CC(C)(C)Cc1nnc(NC(=O)CSc2ccccc2)s1,-29,10%,5.3µM*,28µM*,-5%,-8%
CC(C)C(=O)N1c2nc(-c3ccco3)nn2C2(CCCCC2)[C@@H]2CCCC[C@@H]21,/,/,/,-7%,17%,/
CCN(CC)S(=O)(=O)c1cc(NC(=O)c2ccc(Br)s2)ccc1C,-29,4%,19µM*,?,-20%,-9%
Cc1[nH][nH]c(=O)c1C(c1ccc([N+](=O)[O-])cc1)c1c(C)[nH][nH]c1=O,5,4%,27µM*,?,-3%,-3%
CC1C=C[C@@H]2[C@H](C1)C(=O)N(Cc1ccccc1)[C@H]2c1ccccc1Br (some centres not stated),/,/,/,45µM*,/,/
CCOC(=O)Nc1cc2c(c(N)n1)N=C(c1ccccc1)CN2,-68*,13%,0%,3%,?,56µM*
